Laboratory results: PubChem BioAssay AID1259336 (Sattelle Laboratory, UCL Respiratory, Division of Medicine, …, 2017)
Active and inactive are the calls of the source. Cut-off read from the data, not from the text of the source: active = log2 fold change growth below about -1.8; inactive = the rest.

Assay: anthelmintic activity against nematode growth – whole organism, log2 fold change (AID 1259336);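 note: growth scored by imaging after five days at 20 °C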
Conditions: C. elegans growth, anthelmintic screen; hits give low values

log2 fold change growth, inactive:
Cc1ccc(NC(=O)c2nc[nH]c2C(=O)Nc2nc3ccccc3[nH]2)c(C)c1 -0.815, CC(=O)N(CCN(C(=O)c1ccc(F)cc1)c1ccccc1)c1ccccc1 0.382, NC(=O)c1cc(Br)ccc1OCCOc1ccccc1 0.186, C[C@H]1CCCCN1C(=O)NCCc1coc(-c2ccc(F)cc2)n1 0.0232, CN1CCC(c2cc(-c3ccncc3)c(-c3ccc(F)cc3)[nH]2)CC1 -0.12, CNc1nnc(Sc2cnn(-c3ccccc3)c(=O)c2Cl)s1 -0.948, O=C(C1CCN(c2cc(-n3cccc3)ncn2)CC1)N1CCc2ccccc2C1 -0.11, COc1cccc(-c2nc3c(N4CCCC4)cccc3n2C[C@H]2CCCN2)n1 0.434, Nc1ncnc2n[nH]c(Cc3cccc4ccccc34)c12 0.242, c1ccc(-c2[nH]c3ccccc3c2[C@@H](c2ccccn2)N2CCCC2)cc1 -0.0251, CN(C(=O)c1cc2c(-c3cncnc3)cccc2[nH]1)c1ccccc1 -0.492, CN(C)c1cc(NC(=O)Nc2ccccc2)c2ccccc2n1 0.272, Cc1ccc(S(=O)(=O)n2cc(-c3ccnc(N)c3)c3cc(Br)cnc32)cc1 -0.39, Cc1nnc(NCc2cccc(Cl)c2)c2ccccc12 0.138, CO[C@H]1/C=C/O[C@@]2(C)Oc3c(C)c(O)c4c(O)c(c(/C=N/N5CCN(C)CC5)c(O)c4c3C2=O)NC(=O)/C(C)=C\C=C[C@H](C)[C@H](O)[C@@H](C)[C@@H](O)[C@@H](C)[C@H](OC(C)=O)[C@@H]1C 0.729, COc1cc(N[C@@H](C)CCCN)c2ncccc2c1 -0.0147, CNC(=O)[C@@H]1Cc2c([nH]c3cc(Cl)ccc23)C2(CCN(CCc3ccccc3)CC2)N1 0.551, CC1=Nc2ccc(Cl)cc2[C@@](O)(c2ccc(C)cc2)N1CCN1CCCCC1 0.034, CC(C)(CN)c1nc(-c2ccc(Cl)c(O)c2)c(-c2ccnc(N)n2)[nH]1 -0.414, CS(=O)(=O)N1CCC(CCn2nc(Cc3cccc4ccccc34)c3c(N)ncnc32)CC1 -1.16, O=C(Nc1n[nH]c(=S)s1)c1cc(Br)ccc1Cl 0.172, CNC(=O)[C@@H]1Cc2ccccc2N1C(=O)Cc1ccc(F)cc1 0.145, COc1ccc(-c2cnc3ccc(NCc4ccc(S(N)(=O)=O)cc4)nn23)cn1 0.21, COC[C@H](C)NC(=O)CSc1ncnc2sc(-c3ccccc3)cc12 -0.053, N#Cc1nc(-c2ccccc2)oc1S(=O)(=O)c1ccc(Cl)cc1 0.277, Nc1nc(N)c2c3c(sc2n1)CN(Cc1ccccc1)CC3 0.456, O=C(N[C@H]1CCN(c2ccnc3ccccc23)C1)c1cccc(C(F)(F)F)c1 0.541, O=S(=O)(c1ccc(Cl)cc1)N1CCN(C(=S)NCc2ccco2)CC1 -0.203, Cc1cccc(NC(=O)c2cc(S(=O)(=O)N(C)c3ccc(F)cc3)ccc2Cl)n1 -0.21, CCOc1ccc2cc(-c3nn(CC4CCN(C)CC4)c4ncnc(N)c34)ccc2c1 0.151, C[C@H](Oc1cccc(Cl)c1)C(=O)Nc1ccc2oc(-c3ccncc3)nc2c1 0.206, CCc1cc(=O)n(C)c(S[C@@H](C)C(=O)Nc2ccc(F)cc2)n1 -0.417, CCc1ccccc1-n1c(C)cn2c3c(=O)n([C@H](C(=O)OC)C(C)C)c(=O)n(C)c3nc12 0.456, O=C(Nc1cnc2ccccc2c1)c1cccc(-n2cnnn2)c1 0.489, Oc1c(I)cc(I)c2cccnc12 0.0616, CCCn1c(NC(=O)c2ccc3ccccc3n2)nc2ccccc21 -0.0431

log2 fold change growth, active:
CN1CCN(c2cc(-c3ccc(F)cc3)nc(-c3ccncc3)n2)CC1 -1.96, CC(C)n1ncc2c(C(=O)NC[C@@H](c3cccs3)N3CCOCC3)cc(-c3ccccc3)nc21 -2.7
